Hit rate of the full screen: of about 310,000 compounds, about 14,000 (4.5%) showed an effect of 50% or more. Effects have a minus sign here. Only a selection was taken, and strong results are over-represented in it overall.
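Note: peak tail current of the secondary pulse compared with the same well before compound.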

The assay deals with human ether-à-go-go-related gene (hERG) potassium channel (human, UniProt Q12809). The assay can be described thus: primary screen, population patch clamp on CHO cells stably expressing hERG; higher = less effect of the substance.
Chain of human ether-à-go-go-related gene (hERG) potassium channel (Q12809 whole entry, looked up): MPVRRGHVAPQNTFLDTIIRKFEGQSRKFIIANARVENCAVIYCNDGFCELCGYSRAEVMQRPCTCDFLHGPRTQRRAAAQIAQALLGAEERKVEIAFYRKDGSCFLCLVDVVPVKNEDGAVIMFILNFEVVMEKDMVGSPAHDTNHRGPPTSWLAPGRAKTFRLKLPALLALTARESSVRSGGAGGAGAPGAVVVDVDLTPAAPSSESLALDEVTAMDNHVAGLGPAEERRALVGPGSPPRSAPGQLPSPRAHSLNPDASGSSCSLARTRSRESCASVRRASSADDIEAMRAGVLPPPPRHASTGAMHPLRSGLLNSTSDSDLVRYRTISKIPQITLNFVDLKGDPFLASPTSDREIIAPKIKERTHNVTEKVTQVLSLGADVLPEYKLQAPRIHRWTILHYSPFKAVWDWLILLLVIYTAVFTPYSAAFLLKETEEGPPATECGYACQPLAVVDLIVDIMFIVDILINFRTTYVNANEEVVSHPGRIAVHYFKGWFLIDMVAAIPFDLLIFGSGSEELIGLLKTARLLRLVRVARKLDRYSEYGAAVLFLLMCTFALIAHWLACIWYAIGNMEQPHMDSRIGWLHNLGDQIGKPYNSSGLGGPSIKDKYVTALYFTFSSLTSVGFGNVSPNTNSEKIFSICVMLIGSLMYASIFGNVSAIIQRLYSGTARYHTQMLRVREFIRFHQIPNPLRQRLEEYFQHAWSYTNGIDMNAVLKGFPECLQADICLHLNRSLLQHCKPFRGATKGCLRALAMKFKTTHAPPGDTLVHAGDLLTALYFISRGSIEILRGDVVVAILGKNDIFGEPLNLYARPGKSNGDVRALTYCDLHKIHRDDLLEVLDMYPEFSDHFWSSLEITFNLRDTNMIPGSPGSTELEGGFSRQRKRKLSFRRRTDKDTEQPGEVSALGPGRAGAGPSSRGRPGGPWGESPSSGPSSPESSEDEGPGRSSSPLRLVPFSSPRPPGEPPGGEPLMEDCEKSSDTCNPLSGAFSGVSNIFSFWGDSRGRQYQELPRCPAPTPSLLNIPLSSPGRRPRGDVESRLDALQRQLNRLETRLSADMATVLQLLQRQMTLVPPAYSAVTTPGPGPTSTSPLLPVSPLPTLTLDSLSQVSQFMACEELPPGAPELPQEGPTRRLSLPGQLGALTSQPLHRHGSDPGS
Regarding `O=C(COC(=O)c1c[nH]c(=O)[nH]c1=O)NCc1ccccc1`, the “hERG current change (%, negative = inhibition) at 10uM” value is given as -12.2%.
For `CC1CCN(C(=O)C(NS(=O)(=O)c2cccc3nsnc23)c2ccccc2)CC1` (stereo not drawn), the “hERG current change (%, negative = inhibition) at 10uM” value was -69.5%.
For `COc1ccc(C(CNC(=O)c2oc3ccc(C)cc3c2C)N2CCCCC2)cc1` (stereo not drawn), the “hERG current change (%, negative = inhibition) at 10uM” value was 6.26%.
The value for `COCCn1c(=N)c(C(=O)NCc2ccco2)cc2c(=O)n3cc(C)ccc3nc21` was -82.1%; that for `O=C(Nc1ccccc1)C(O)C(O)C(=O)Nc1ccccc1` (stereo not drawn) was 16.8%.
In the case of `CCCCC[C@H](O)/C=C/C1=C(CCCCCCC(=O)O)C(=O)CC1`, the “hERG current change (%, negative = inhibition) at 10uM” value was determined as 17.9%.
The figure for `COC(=O)C(CC(C)C)NC(=O)CNC(=O)c1ccccc1C` (stereo not drawn) is 3.34%; for `Cc1cc(Br)ccc1NC(=O)CN(C)C(=O)c1ccc(-n2cncn2)c([N+](=O)[O-])c1` it is -64.4%.
The value for `Cc1ccc(CNC(=O)CNS(=O)(=O)c2ccc(Br)s2)cc1` was -0.279%.
With `Cc1nn(CC(=O)Nc2ccccn2)c(C)c1Br`, the “hERG current change (%, negative = inhibition) at 10uM” value was 15.3%.
On to `CCOC(=O)c1ccc(NC(=O)C2C3C=CC(C3)C2C(=O)O)cc1` (stereo not drawn), for which the “hERG current change (%, negative = inhibition) at 10uM” value was 4.67%.
The figure for `CCOC(=O)C1(Cc2ccccc2C(F)(F)F)CCN(C2CCSC2)CC1` (stereo not drawn) is -25.2%; for `COc1ccc(C(=O)NCc2ccccc2OC)c(OC)c1` it is -11.6%; for `Cl.OCCNc1nc(Nc2ccc(Cl)c(Cl)c2)nc2ccccc12` it is 14.5%.
The value for `Cc1nn2c(NCCCn3ccnc3)cc(C(C)C)nc2c1-c1ccccc1` was -23.5%; that for `COc1ccc2c(c1)nc(SCC(C)O)n2C` (stereo not drawn) was 18%.
The value for `CCOC(=O)C1CCCc2c1[nH]c1c(C(=O)O)cccc21` (stereo not drawn) was 13.3%; that for `CC(=O)c1ccc(OCCCN2CCCCC2)cc1.O=C(O)C(=O)O` was -22.2%; that for `O=C(OCC(=O)N1CCCC1=O)c1nc(Cl)ccc1Cl` was 5.78%.
As for `COc1cc(C(=O)NC(C)c2ccc(-n3ccnc3)cc2)cc(OC)c1C` (stereo not drawn), the “hERG current change (%, negative = inhibition) at 10uM” value is recorded as -72.9%.
The figure for `CC(C)Oc1ccc(CNC2CCOC(C)(C)C2)cc1` (stereo not drawn) is 18%; for `CCOc1ccc(C2=CSC3=NCCN23)cc1Cl` it is -22.8%; for `Fc1ccc2nc(N3CCCCC3)sc2c1` it is 5.89%.
For `COc1cccc(C(=O)NN2C(=S)N(c3ccccc3)C(=O)C2CC(N)=O)c1` (stereo not drawn), the “hERG current change (%, negative = inhibition) at 10uM” value turned out to be 16.2%.
Regarding `O=C(Nc1ccc(N2CCCCC2)cc1)c1cccnc1`, the “hERG current change (%, negative = inhibition) at 10uM” value is recorded as 4.6%.
Regarding `C=CCN1C(=O)c2ccc(C(=O)N(CC)CC(=O)Nc3ccc(OC)cc3)cc2C1=O`, the “hERG current change (%, negative = inhibition) at 10uM” value is given as -20%.
With `O=C(COc1ccc(S(=O)(=O)N2CCOCC2)cc1)Nc1cccc([N+](=O)[O-])c1`, the “hERG current change (%, negative = inhibition) at 10uM” value was -39%.
With `CCc1ccc(NC(=S)NC2CC3CCCC(C2)N3Cc2ccccc2)cc1` (stereo not drawn), the “hERG current change (%, negative = inhibition) at 10uM” value is given as -70.9%.
The value for `COc1cccc(OCC(=O)Nc2c3c(nn2-c2ccccc2)CS(=O)(=O)C3)c1` was -48.5%; that for `COc1cc(OC)cc(C(=O)N[C@H](C(=O)Nc2ccc3c(c2)OCO3)C(C)C)c1` was 11%; that for `Cc1nc(SCC(=O)NC2CC2)c2c(C)c(C)sc2n1` was 6.21%.
As to `COc1cnc(SCc2c(Cl)cccc2Cl)nc1Cl`, the “hERG current change (%, negative = inhibition) at 10uM” value came out at -1.4%.
On to `CCC1CCCCN1CCCNC(=O)Cn1c(=O)c2cccn2c2cccnc21` (stereo not drawn), for which the “hERG current change (%, negative = inhibition) at 10uM” value is on record as 12.1%.
For the compound `CCN1CCN(CCNC(=O)CCCn2nc(C)c3c(C)n(-c4ccc(C)cc4)nc3c2=O)CC1`, the “hERG current change (%, negative = inhibition) at 10uM” value is reported as 0.678%.
For the compound `CCN1CCN(CC(=O)Nc2cc(C(F)(F)F)ccc2OCCOC)CC1.O=C(O)C(=O)O`, the “hERG current change (%, negative = inhibition) at 10uM” value is listed as -75.4%.
Turning to `CCCC[C@H](CN[C@@H](CNC)[C@H](C)CC)NCCC12CCC(CC1)C2`, the “hERG current change (%, negative = inhibition) at 10uM” value is recorded as 10.4%.
The value for `O=C(Nc1cccc(-c2nnn(CC(=O)N3CCc4ccccc4C3)n2)c1)C1CCC1` was 2.59%.
The figure for `Cn1c(SCC(=O)NC2CC2)nnc1-c1cccc(NC(=O)c2ccccc2F)c1` is -3.11%.
`Cc1c(C)c2cc3c(C)coc3cc2oc1=O`: the “hERG current change (%, negative = inhibition) at 10uM” value is given as 10.5%.
The value for `COCCNc1nnnc2c1sc1nc(N3CCOCC3)c3c(c12)CC(C)(C)OC3` was -7.85%.
Regarding `O=C(OCC(=O)N1CCCCC1)c1c[nH]c2ccccc12`, the “hERG current change (%, negative = inhibition) at 10uM” value is -7.04%.
The value for `COC(=O)c1nnn(-c2nonc2N)c1CSCCO` was 14.6%.
As to `COc1cc(OC)cc(OC(=O)C2CCN(C(=O)c3ccc(F)cc3)CC2)c1`, the “hERG current change (%, negative = inhibition) at 10uM” value is -7.47%.
The figure for `CC1(C)CC2CC(C)(CN2C(=O)COC(=O)c2cccc(O)c2)C1` (stereo not drawn) is 6.76%.
The figure for `CCc1noc(C)c1C(=O)NNC(=O)c1nn(C)c(=O)c2ccccc12` is -50.2%; for `O=C(c1ccco1)N1CCN(C(=O)c2cn(-c3ccccc3)nc2-c2ccccc2)CC1` it is -86.5%; for `Cc1cc(N2CCN(C/C=C/c3ccccc3)CC2)n2ncnc2n1` it is -71.5%.
For `Cc1ccc(-n2cc(CNCCc3ncc(C)[nH]3)c(-c3ccc(F)cc3)n2)cc1`, the “hERG current change (%, negative = inhibition) at 10uM” value is listed as -47.4%.
Take `COc1ccc(CNC(=O)C2CC(=O)N(C3CCCCC3)C2)cc1` (stereo not drawn): the “hERG current change (%, negative = inhibition) at 10uM” value is given as 13.7%.
In the case of `OCC1(CCCc2ccccc2)CCN(Cc2cc(F)ccc2F)CC1`, the “hERG current change (%, negative = inhibition) at 10uM” value is on record as -69.5%.
The value for `COc1ccc(Nc2c(C)cccc2C)cc1` was 17.7%; that for `Cc1ccc2oc(C(=O)N(Cc3ccncc3)CC3CCCO3)c(C)c2c1` (stereo not drawn) was -34.9%.
The figure for `CN1CCN(Cc2nc(N)nc(Nc3ccc4c(c3)OCCO4)n2)CC1` is -26.1%.
The figure for `O=C(CCc1ccccc1)Nc1nccs1` is 14.9%; for `CC(=O)c1ccc(Nc2c3c(nc4ccccc24)CCCC3)cc1` it is -53.3%; for `Cc1ccsc1-c1nc(CN2CCCC2c2ccc(F)cc2)c(C)o1` (stereo not drawn) it is 24.9%.
Consider `COc1ccc(S(=O)(=O)N2CCC(Cc3ccccc3)CC2)cc1NC(C)=O`, for which the “hERG current change (%, negative = inhibition) at 10uM” value is on record as 20.5%.
The value for `Cc1cc(C)cc(OCC(=O)Nc2ccc(N3CCOCC3)cc2N2CCOCC2)c1` was -6.54%; that for `CCC1CCCCN1C(=O)c1cc(COc2ccc3ncccc3c2)on1` (stereo not drawn) was 0.129%; that for `O=C(c1ccc(Cl)cc1)N1CCN(S(=O)(=O)/C=C/c2ccccc2)CC1` was -54.8%.
Take `CN1C(C(=O)NCc2cccc(Br)c2)CC2Cn3c(nc4ccccc43)C21` (stereo not drawn): the “hERG current change (%, negative = inhibition) at 10uM” value is -67.7%.
Turning to `CC1CCN(C(=O)c2ccc3c(c2)NC(=O)CN3)CC1`, the “hERG current change (%, negative = inhibition) at 10uM” value is given as 8.49%.
In the case of `CCCS(=O)(=O)c1c(S(=O)(=O)CCC)c2ccccn2c1C(=O)OC`, the “hERG current change (%, negative = inhibition) at 10uM” value is given as -7.5%.

Values taken from paper PMC4336329 (PLoS ONE, 2015).
